Active and inactive are the calls of the source. The calls were made as follows: active = hit-call score of the fitted dose curve at least 0.9, where 1 is the maximum; inactive = score below 0.9.

CCAAT/enhancer-binding protein beta (Homo sapiens), sequence (P17676 whole entry, looked up): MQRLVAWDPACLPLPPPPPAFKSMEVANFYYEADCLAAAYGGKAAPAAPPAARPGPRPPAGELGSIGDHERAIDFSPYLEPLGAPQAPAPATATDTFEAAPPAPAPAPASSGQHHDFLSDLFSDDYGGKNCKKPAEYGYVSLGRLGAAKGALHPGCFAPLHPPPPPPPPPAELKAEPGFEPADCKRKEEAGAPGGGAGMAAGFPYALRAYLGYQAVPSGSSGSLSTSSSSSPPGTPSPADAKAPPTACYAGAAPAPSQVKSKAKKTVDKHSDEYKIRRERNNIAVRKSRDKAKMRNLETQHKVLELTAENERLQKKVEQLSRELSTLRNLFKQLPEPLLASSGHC

This test addresses CCAAT/enhancer-binding protein beta (Homo sapiens) (UniProt P17676). Briefly: ATG_C_EBP_CIS: Attagene CIS-FACTORIAL HepG2 Assay for human CCAAT/Enhancer Binding Protein (C/EBP) beta (AID 2282927). As to conditions: HepG2 Attagene cis-factorial transcription factor reporter; actives raise or lower the signal. The method, then: ATG_CIS is a cell-based, multiplexed-readout assay that uses HepG2, a human liver cell line, with measurements taken at 24 hours after chemical dosing in a 24-well plate.ATG_C_EBP_CIS is one of 52 assay component(s) measured or calculated from the ATG_CIS assay. It is designed to make measurements of mRNA induction, a form of inducible reporter, as detected with fluorescence intensity signals by Reverse transcription polymerase chain reaction (RT-PCR) and Capillary electrophoresis technology.Data from the assay component ATG_C_EBP_CIS was analyzed into 1 assay endpoint. This assay endpoint, ATG_C_EBP_CIS, was analyzed with bidirectional fitting relative to DMSO as the negative control and baseline of activity. Using a type of inducible reporter, measures of mRNA for gain or loss-of-signal activity can be used to understand the reporter gene at the transcription factor-level as they relate to the gene CEBPB. Furthermore, this assay endpoint can be referred to as a primary readout, because this assay has produced multiple assay endpoints where this one serves a reporter gene function. To generalize the intended target to other relatable targets, this assay endpoint is annotated to the dna binding intended target family, where the subfamily is basic leucine zipper.
Human liver HepG2 cells are transiently transfected with multiple reporter transcription units (MRTUs) in 6-well plates using FuGene 6 reagent (Roche; 3 ml FuGene/1 mg DNA). The MRTU constructs are regulated by a cis-regulating element (promoter). […] A major difference between the CIS and TRANS system is that in CIS activities of endogenous TFs are measured, whereas the TRANS assay evaluates changes in activities of exogenous, chimeric NR-Gal4 proteins. […] At the end of 24 hour incubation, total RNA was isolated using TriZol reagent (Invitrogen). The isolated RNA is then reverse-transcribed using oligo(dT) primer and Mo-MLV reverse transcriptase (Invitrogen) with DNAse I (Ambion) treatment for 30 min. The one-tenth of the produced cDNA was amplified by PCR using Taq DNA polymerase (Invitrogen) and two reporter sequence-specific primers. The PCR products were fluorescently labeled by primer extension with 6-arboxyfluorescein (6-FAM) 5'-labeled reporter sequence-specific primer (2 min at 95 C, 20 s at 68 C and 10 min at 72 C) and these products were digested with 5U of HpaI (New England Biolabs) for 2h at 37 C. The fragments were purified using Qiaquick PCR columns (Qiagen), analyzed on an ABI 3130xL genetic analyzer (Applied Biosystems) with peak positions identified by using a set of X-rhodamine (ROX)-labeled MapMarker1000 molecular weight standards (BioVentures). The raw capillary electrophoresis data was processed using Attagraph software (Attagene).
Take `CC(CC=O)CCCC(C)(C)O` (stereo not given): the outcome was inactive. On the same count and under the same terms, next, `C(=CC=Nc1ccccc1)C=CNc1ccccc1`: “inactive”; `CCOc1nc(F)cc2nc(S(=O)(=O)Nc3c(Cl)cccc3C(=O)OC)nn12`: “inactive”. Same read-out and setting: the entry for `COC(=O)c1ccccc1OC` is “inactive”.

For `C=CC(=O)OCCOC(=O)C=C`, the outcome was inactive. Consider `SCCc1cnccn1`, for which the result was inactive.

As to `Nc1ccc(Cl)cc1Cl`, the outcome was inactive. With `CC=CC(F)(F)C(F)(F)C(F)(F)F`, the result was inactive. On the same count and under the same terms, next, `O=C(O)CC(C(=O)O)C(CC(=O)O)C(=O)O` (stereo not given): “inactive”; `Cc1ccc(C(C)c2ccc(C)c(C)c2)cc1C`: “inactive”; `O=C(Cl)c1cc(C(=O)Cl)cc(C(=O)Cl)c1`: “inactive”. Same read-out and setting: next, `CC(C)=CCCC(C)C=O` (stereo not given): “inactive”. On the same count and under the same terms, the entry for `CCCCC/C=C\CCC=O` is “inactive”. In the case of `Cc1cccc(OCCOc2cccc(C)c2)c1`, the outcome was inactive.

In the case of `Cc1cccc(C(=O)O)c1`, the outcome was inactive.

As for `O=S(=O)(O)c1ccc2cc(O)c(S(=O)(=O)O)cc2c1`, the result was inactive. On the same count and under the same terms, the entry for `O=c1n(CCO)c(=O)n(CCO)c(=O)n1CCO` is “inactive”. Still for that read-out and setting: next, `CCCCCC(C)O` (stereo not given): “inactive”; `N#[N+]c1ccc2c(S(=O)(=O)[O-])cccc2c1O`: “inactive”. Same read-out and setting: next, `C[Si](C)(C)O[Si](O)(O)O`: “inactive”; `CCCCCCC(O)CO` (stereo not given): “inactive”. For `O=Nc1ccc(O)cc1`, the outcome was inactive. Still for that read-out and setting: next, `COC(=O)c1sccc1S(N)(=O)=O`: “inactive”; `O=C1CCCC1`: “inactive”; `Nc1nc2ccccc2[nH]1`: “inactive”. Same read-out and setting: the entry for `CC(=O)OCCC1CCCCC1` is “inactive”; for `O=S(=O)(O)CC(O)CCl` (stereo not given) it is “inactive”. For `COc1cc(C)ccc1C(C)C`, the outcome was inactive. For the compound `NC(=O)C1CO1` (stereo not given), the outcome was inactive. On the same count and under the same terms, next, `[Cl][Nd]([Cl])[Cl]`: “inactive”. As for `Nc1ncn([C@@H]2O[C@H](CO)[C@@H](O)[C@H]2O)c(=O)n1`, the AC50 (usually the concentration giving half of the maximal activity seen) is 15.4 µM (active). Turning to `O=C1C(N(CO)C(=O)NCO)N(CO)C(=O)N1CO` (stereo not given), the result was inactive. Still for that read-out and setting: the entry for `CC(=O)c1ccc[nH]1` is “inactive”; for `CCCCCCOc1cc(C)c(O)c(C)c1C` it is “inactive”; for `CC=CC(=O)N(CC)c1ccccc1C` it is “inactive”. In the case of `Cn1c(=O)[nH]c2ncn(C)c2c1=O`, the result was inactive. Still for that read-out and setting: the entry for `O=c1c2ccccc2oc2ccccc12` is “inactive”; for `C=C(C)C(=O)OCC(C)C` it is “inactive”. The same measure, in the same setting: the entry for `c1ccc(CCCc2ccncc2)cc1` is “inactive”.

For `CC(C)=CC1CC(C)CCO1` (stereo not given), the result was inactive.
